Screen size: about 34,000 compounds; fewer than 10 were called active.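 Rule for the calls: active = primary screen hit, no activity in plain HEK293 cells, and in GIRK2-only cells above 5% efficacy rising with concentration; inactive = the rest, including fluorescent compounds.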 These entries were drawn from the full list.

We go through 105 compounds from PubChem BioAssay AID1259324 (C. David Weaver Laboratory, Vanderbilt University, 2017).

The target in the assay is G protein-activated inward rectifier potassium channel 2 (Homo sapiens) (UniProt P48051). The assay can be described thus: GIRK2 activation atop partial GPCR stimulation – cell-based, HEK293, thallium flux, summary (AID 1259324). Conditions: HEK293 GIRK2/NPY4 cells, thallium flux fluorescence.
Sequence of G protein-activated inward rectifier potassium channel 2 (Homo sapiens) (P48051 whole entry, looked up): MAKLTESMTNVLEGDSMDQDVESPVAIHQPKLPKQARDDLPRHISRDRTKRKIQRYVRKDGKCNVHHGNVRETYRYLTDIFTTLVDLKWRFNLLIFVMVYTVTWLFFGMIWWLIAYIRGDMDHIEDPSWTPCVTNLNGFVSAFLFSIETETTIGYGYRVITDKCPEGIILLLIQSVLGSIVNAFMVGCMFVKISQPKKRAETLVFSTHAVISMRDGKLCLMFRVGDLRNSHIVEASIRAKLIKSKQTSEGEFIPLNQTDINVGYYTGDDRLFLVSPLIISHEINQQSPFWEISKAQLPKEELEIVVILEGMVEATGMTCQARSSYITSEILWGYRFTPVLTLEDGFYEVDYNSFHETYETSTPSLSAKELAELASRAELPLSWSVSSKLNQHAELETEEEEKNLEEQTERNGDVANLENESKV
For `COc1ccc(NC(=O)c2ccc(C(F)(F)F)cc2)cc1N1CCCC1=O`, the compound was classed as inactive. For `O=C(NC1CC(=O)N(C2CC2)C1)c1ccc(-n2cccc2)cc1` (stereo not given) the value was “inactive”; for `O=C(c1cccc(Cl)c1)N1CCOC(c2ccc(C(F)(F)F)cc2)C1` (stereo not given), “inactive”; for `CC1CCN(C(=O)CN2CCN(c3nccn3-c3cccc(Cl)c3)CC2)CC1`, “inactive”. Take `COc1cccc(C(=O)NNC(=O)c2ccc(=O)n(Cc3ccccc3)c2)c1OC`: the compound was classed as inactive.

`O=C(NCCCO)C(=O)Nc1ccc2c(c1)OCCO2`: the call was inactive.

Take `O=C(CSc1nc2ccsc2c(=O)n1CCc1ccccc1)Nc1ccccc1F`: the result was inactive. For `COCCNc1oc2c(c1-c1ccc([N+](=O)[O-])cc1)c(=O)oc1ccc(C)cc12` the value was “inactive”; for `O=C(CN1CCOCC1)Nc1ccccc1-c1nc2ccccc2[nH]c1=O`, “inactive”; for `O=S1(=O)CCC(n2nc(-c3ccco3)cc2NS(=O)(=O)c2cccc(Cl)c2)C1` (stereo not given), “inactive”. As for `CC(C)(C)OC(=O)C1=NN(c2ccc(Cl)cc2)c2ncccc2S1(=O)=O`, the compound was called inactive. In the case of `CCn1nnc2c(NCc3ccccc3OC)ncnc21`, the call was inactive. As to `Cc1ccc(C(CNC(=O)C(=O)NCc2ccccc2)N2CCOCC2)cc1` (stereo not given), the call was inactive. For `CS(=O)(=O)N1CCN(CCNC(=O)c2ccc([N+](=O)[O-])o2)CC1`, the result was inactive. For the compound `O=C(NCc1cccs1)C(=O)NCC1CCN(C(=O)/C=C/c2ccco2)CC1`, the outcome was inactive. Turning to `O=C(NCc1cccs1)C(=O)NCC1CCCO1` (stereo not given), the compound was classed as inactive. Turning to `COc1ccc(OC)c(CNC(=O)c2snc(-c3cccc(F)c3)c2N)c1`, the result was inactive. In the case of `COc1ccc(CCNC(=O)COc2ccccc2Br)cc1OC`, the compound was classed as inactive. For `COc1cc(C)c(C)cc1S(=O)(=O)N1CCN(c2ccc(-c3cccnc3)nn2)CC1`, the compound was classed as inactive.

As for `COc1ccc(S(=O)(=O)CCCC(=O)Nc2nc(-c3ccc([N+](=O)[O-])cc3)cs2)cc1`, the compound was called inactive. For `Cc1nc(NCCNC(=O)Nc2ccccc2)cc(-n2cccn2)n1` the value was “inactive”; for `CCN1CCc2nc(-c3ccccc3)n(CC(=O)Nc3cc(OC)cc(OC)c3)c(=O)c2C1`, “inactive”. Regarding `O=C(NCCC1=CCCCC1)C(=O)Nc1cccc(N2CCCCC2=O)c1`, the call was inactive. For the compound `O=C(CN1CC(c2nc(-c3ccsc3)no2)C1)NCCc1ccccc1`, the call was inactive. In the case of `Cc1nn(-c2nc(C)c(C)c(=O)[nH]2)c(C)c1CCC(=O)Nc1ccc(C(F)(F)F)cc1`, the result was inactive. For `O=C(Cc1ccc(NS(=O)(=O)C2CC2)cc1)NCC(F)(F)F` the value was “inactive”; for `O=C(Cc1csc(-n2cccc2)n1)Nc1nc2ccccc2s1`, “inactive”; for `Cc1cccc(NC(=O)N2CCN(c3ccc4nnc(C5CC5)n4n3)CC2)c1C`, “inactive”. Turning to `CCOc1ccc2nc(NC(=O)Cn3cnc(C(C)C)cc3=O)sc2c1`, the result was inactive.

Take `Cc1ccc(-n2ccnc2N2CCN(C(=O)c3ccccc3)CC2)cc1`: the call was inactive. Consider `CS(=O)(=O)N1CCC(C(=O)Nc2nc3ccc(F)cc3s2)CC1`, for which the result was inactive. `Cc1nc(-c2cccc(NC(=O)Cc3c(C)[nH]c(=O)[nH]c3=O)c2)cs1`: the outcome was inactive. Take `COc1cc(COCC2CCN(C(=O)/C=C/c3ccccc3Cl)CC2)cc(OC)c1`: the compound was classed as inactive. Turning to `O=C(c1ccc([N+](=O)[O-])o1)N1CCN(Cc2nnnn2-c2ccc(F)c(F)c2)CC1`, the compound was classed as inactive. Consider `CC(C)(C)CN(C(=O)c1ccco1)c1ccncc1`, for which the compound was classed as inactive. Turning to `COc1ccccc1CNC(=O)C1CN(C(C)=O)C1`, the compound was called inactive.

In the case of `Cc1ccccc1C(=O)NCCNC(=O)c1ccc(NC(=O)C(C)C)cc1`, the result was inactive. For `O=C(Nc1cccs1)N1CCN(c2ccc(-c3ccco3)nn2)CC1`, the compound was classed as inactive. Turning to `CC(C)CCn1nc2ccc(S(=O)(=O)N3CCOCC3)cn2c1=O`, the outcome was inactive. For `Cn1nnc2c(N3CCN(C(=O)NCCOc4ccccc4)CC3)ncnc21` the value was “inactive”; for `COc1ccc(NC(=O)C(=O)NCCC(c2ccccc2)c2ccccc2)c(OC)c1`, “inactive”. Consider `Cc1ccc(Nc2ccc(NC(=O)/C=C/c3ccccc3)cc2)nn1`, for which the compound was called inactive.

For `CCOc1cccc2sc(N(CCN3CCOCC3)C(=O)c3ccco3)nc12`, the outcome was inactive. On to `COc1ccc(C=O)cc1Cn1c(=O)n(CCCCC(=O)NCC(C)C)c(=O)c2ccccc21`, for which the outcome was inactive. In the case of `COc1cc(OC)cc(-n2c(-c3ccco3)nc3nc4ccccc4nc32)c1`, the compound was classed as inactive. For the compound `Cc1ccc2nc(C3CC(=O)N(c4ccccc4)C3)[nH]c2c1` (stereo not given), the call was inactive. For `COc1ccc(CCNC(=O)Cn2nc(-c3ccc(Cl)cc3)ccc2=O)cc1` the value was “inactive”; for `O=C(NN1CCOCC1)c1ccc(N2CCC(Cc3ccccc3)CC2)nn1`, “inactive”; for `CS(=O)(=O)N1CCCCC1C(=O)Nc1nc(-c2ccccn2)cs1` (stereo not given), “inactive”. As to `O=C(NCCCN1CCOC(c2ccccc2)C1)c1cc2ccccc2oc1=O` (stereo not given), the call was inactive. For the compound `COc1ccc(NC(=O)NCC(C)(O)C2CC2)cc1OC` (stereo not given), the compound was called inactive. For `CSc1cccc(NC(=O)NCCNc2cc(-n3cccn3)ncn2)c1` the value was “inactive”; for `CSc1ccccc1CN1CCC(CNC(=O)c2ccc(S(=O)(=O)N(C)C)cc2)CC1`, “inactive”; for `COc1ccc(N2C(=O)CN(CCC3=CCCCC3)C3CS(=O)(=O)CC32)cc1Cl` (stereo not given), “inactive”.

Take `COc1cc(NC(=O)CSC2=NC3(CCCC3)N=C2c2ccccc2)cc(OC)c1`: the compound was classed as inactive. As for `Cc1ccc(N2CC(C(=O)NCC3CCN(S(=O)(=O)C4CC4)CC3)CC2=O)cc1C` (stereo not given), the call was inactive. Take `Cc1cc(-c2nnc(NC(=O)C(c3ccccc3)c3ccccc3)o2)nn1C`: the compound was called inactive. On to `CCOC(=O)CNC(=O)C1COCC(=O)N1Cc1ccccc1` (stereo not given), for which the result was inactive. As for `COc1ccc(CCNC(=O)CCc2sc(C)nc2-c2cccs2)cc1`, the call was inactive.

`O=S(=O)(N1CCCCCC1)N1CCN(c2ccccc2F)CC1`: the call was inactive. For `CCOC(=O)c1cn[nH]c1S(=O)(=O)NCc1ccccn1` the value was “inactive”. Consider `CSc1cccc(-n2nnc(C(=O)OCc3nc(-c4ccccc4)oc3C)c2C)c1`, for which the outcome was inactive.

Take `CN(C)C(CNC(=O)C(C)(C)C)c1ccccc1Cl` (stereo not given): the outcome was inactive. For the compound `CC(C)CCn1nc2ccc(S(=O)(=O)N3CCCCC3)cn2c1=O`, the call was inactive.

Take `COc1ccc(NC(=O)Cn2cc(-c3ccccc3)c(N(C)C)n2)cc1OC`: the outcome was inactive. On to `Cc1cc(NC(=O)C(=O)c2c(C)[nH]c3ccccc23)n(-c2nc(-c3cccs3)cs2)n1`, for which the outcome was inactive.

For `COc1ccc(NC(=O)c2ccccc2SC)cc1N1CCCCC1=O`, the compound was called inactive. For `Cc1cc(-c2nnc(NC(=O)c3ccc(S(=O)(=O)N4CCCC4)cc3)o2)n(C)n1` the value was “inactive”; for `COC(=O)c1ccc(OC)cc1CN1C(=O)N(c2cc(F)ccc2F)S(=O)(=O)c2ccccc21`, “inactive”; for `Cc1ccc(Nc2ccc(NC(=O)c3ccc(Br)o3)cc2)nn1`, “inactive”. Consider `Cc1csc(NC(=O)CSc2nc(=O)n(N3CCN(C)CC3)c3c2CCC3)n1`, for which the call was inactive. For `Cc1nnc(CNC(=O)C(C)n2nnc3ccccc3c2=O)o1` (stereo not given) the value was “inactive”; for `O=C(NCCN1CCOCC1)C(=O)NCC(F)(F)F`, “inactive”; for `CC(=O)N1CCN(S(=O)(=O)c2ccc(C(=O)NCc3cccnc3)cc2)CC1`, “inactive”. On to `COc1cc(C(=O)Nc2ccc3c(c2)N(C(=O)C2CC2)CCC3)cc(OC)c1OC`, for which the compound was called inactive. For `CC(Sc1ccnc2c1c(=O)n(C)c(=O)n2C)C(=O)O` (stereo not given) the value was “inactive”.

As for `Cn1nc(NC(=O)C(C)(C)Oc2ccc(Cl)cc2)c2c1NC(=O)CC2c1ccco1` (stereo not given), the result was inactive.

For `CS(=O)(=O)c1ccc(NC(=O)c2ccc(Cl)c(S(=O)(=O)N3CCOCC3)c2)cc1`, the result was inactive.

For the compound `CCOC(=O)Nc1nc(CC(=O)Nc2ccc(OC)cc2)cs1`, the result was inactive. For `O=C(NCc1ccc(Cl)cc1)C(=O)NCC1CCN(C(=O)c2cccnc2)CC1`, the compound was classed as inactive. For `Cc1cc(S(=O)(=O)NCC(O)c2ccc(C(F)(F)F)cc2)ccc1F` (stereo not given), the call was inactive. For `Cc1ccc(Oc2ccc(N(C)C(=O)c3cccc(F)c3)cc2)nn1`, the result was inactive. For the compound `CCOc1ccc(-c2cc(=O)n(CCCC(=O)Nc3cc(C)ns3)cn2)cc1`, the compound was called inactive. For `Cc1noc(C)c1S(=O)(=O)N1CCN(Cc2nc(-c3ccco3)cs2)CC1` the value was “inactive”. Turning to `CC1CCN(c2oc(-c3ccc(S(=O)(=O)N(C)Cc4ccccc4)cc3)nc2C#N)CC1`, the call was inactive. As for `O=C(NCC1CCN(S(=O)(=O)C2CC2)CC1)c1ccccn1`, the outcome was inactive. On to `CCOC(=O)C(CC)Sc1ccnc2c1c(=O)n(C)c(=O)n2C` (stereo not given), for which the call was inactive. For `CN1CCN(C(CNC(=O)C(=O)NCc2ccc(Cl)cc2)c2cccn2C)CC1` (stereo not given) the value was “inactive”. Consider `CCN1CCc2nc(-c3ccccc3)n(CC(=O)Nc3cccc(Cl)c3C)c(=O)c2C1`, for which the outcome was inactive. As to `CC(C)C(=O)N1CCCc2ccc(NC(=O)C(=O)NCCCc3ccccc3)cc21`, the compound was classed as inactive.

As to `CCOc1ccc(NS(=O)(=O)c2cccc(OC)c2)cc1`, the compound was called inactive. As for `COc1cc(S(=O)(=O)N2CCN(CCO)CC2)ccc1Cl`, the result was inactive.

With `O=C(N1CCC(c2cccs2)CC1)C1(c2ccc(F)cc2)CC1`, the result was inactive.

As for `CS(=O)(=O)N1CCN(Cc2nnnn2-c2ccc(F)cc2)CC1`, the outcome was inactive.

On to `CCn1c(SCC(=O)N(C)c2ccccc2)nnc1-c1cn(C)nc1OC`, for which the result was inactive.

For the compound `O=C(NCCN1CCC(c2cccs2)CC1)C(=O)Nc1ccc2c(c1)OCO2`, the result was inactive. As for `CCCNC(=O)C(=O)Nc1c2c(nn1C(C)(C)C)CSC2`, the outcome was inactive. As for `O=C(Nc1ccc(Cl)cc1)N1CCC2(CC1)NC(=O)N(CCOc1ccccc1)C2=O`, the outcome was inactive. For `O=C(CCn1ccc(=O)[nH]c1=O)N1CCN(c2ccc(-c3ccccn3)nn2)CC1`, the compound was called inactive. Turning to `Cn1cnc2cc(OC(=O)c3ccc(=O)[nH]n3)ccc21`, the call was inactive. Consider `O=C(Cc1ccc2c(c1)OCO2)Nc1nnc(-c2ccc(Br)s2)o1`, for which the compound was called inactive. For `CC1(C)Cc2cccc(OCCCS(=O)(=O)N3CCCCC3)c2O1`, the outcome was inactive. Take `O=C(Cn1cnc(-c2cccs2)cc1=O)NCCOc1ccc(F)cc1`: the call was inactive.

In the case of `COC(=O)c1ccc(-c2csc(NC(=O)CS(=O)(=O)Cc3ccccc3)n2)cc1`, the compound was classed as inactive. Consider `Cc1cccc(C(=O)Nc2cc(-c3ccco3)nn2-c2nc(C)cc(=O)[nH]2)c1`, for which the outcome was inactive.
